Each structure is given as a SMILES string. Unmarked numbers belong to inactive results. How the calls were made is not given here.

In the assay the target is Pantothenate synthetase (Mycobacterium tuberculosis (strain ATCC 25618 / H37Rv)) (UniProt P9WIL5). The assay can be described thus: Coupled enzyme confirmation of inhibitors against recombinant Mtb PanC (AID 375).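 Further: 0% = full reaction with vehicle and 100% = no enzyme background.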 The conditions noted are these: coupled enzyme assay; at 10 µM, hits give high values.
Pantothenate synthetase (Mycobacterium tuberculosis (strain ATCC 25618 / H37Rv)), sequence (P9WIL5 whole entry, looked up): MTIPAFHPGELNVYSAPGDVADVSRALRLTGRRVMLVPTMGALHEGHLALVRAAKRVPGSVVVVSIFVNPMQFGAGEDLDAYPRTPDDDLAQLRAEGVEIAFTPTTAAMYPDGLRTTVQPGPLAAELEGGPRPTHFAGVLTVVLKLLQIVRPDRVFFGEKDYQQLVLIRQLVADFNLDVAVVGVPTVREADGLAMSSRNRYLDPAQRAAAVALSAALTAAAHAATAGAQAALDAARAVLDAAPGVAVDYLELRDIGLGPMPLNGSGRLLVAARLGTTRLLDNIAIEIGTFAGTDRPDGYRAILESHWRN
In general, inhibition refers to the change of the read-out against control, counted positive when it falls. `Cc1ccc(NC(=O)CCC(=O)OCC(F)(F)C(F)F)cc1`: the inhibition was 0%.
In the case of `Cc1cc(C)c2nc(C(F)(F)F)nc(NCCCN3CCCC3=O)c2c1`, the inhibition is 0%.
`O=C(O)c1cc(O)c2c(c1)C(=O)c1cccc(O)c1C2=O`: the inhibition was 9%.
Consider `CC(C)(C)OC(=O)N1CCOCCOCCN(C(=O)OC(C)(C)C)CCOCCOCC1`, for which the inhibition was 0%.
For the compound `O=C(Nc1nccs1)c1cccc(NC(=O)C2CC2)c1`, the inhibition was 6%.
Regarding `Cc1nn(Cc2ccccc2)c(C)c1NC(=O)CCC(=O)O`, the inhibition was 2%.
For `CCOC(=O)c1cc2c(=O)n3ccccc3nc2n(CC2CCCO2)c1=NC(C)=O` (stereo unspecified) the value was 4%; for `CC(=O)[C@@]1(O)CC[C@H]2[C@@H]3C[C@H](C)C4=CC(=O)CC[C@]4(C)[C@H]3CC[C@@]21C`, 1%.
Consider `COC(=O)CCCCCNc1ccc(C(=O)OC)cc1N`, for which the inhibition was 0%.
For `COC(=O)CCN(C(=O)c1ccc2c(c1)OCO2)c1ccccn1` the value was 0%; for `CN1CCN(c2nc3c(c(=O)[nH]c(=O)n3C)n2CCSc2nc3ccccc3s2)CC1`, 8%.
In the case of `COc1cccc(NC(=O)Cc2nnc(SCC(=O)c3ccccc3)n2C)c1`, the inhibition was 0%.
Regarding `Cc1ccc2oc(C(=O)Nc3c(C)n(C)n(-c4ccccc4)c3=O)c(C)c2c1`, the inhibition is 0%.
For `O=C(Cn1nc(Cc2cccnc2)c2ccccc2c1=O)Nc1ccc2c(c1)OCO2` the value was 0%.
Consider `COc1ccccc1CNC(=O)N[C@@H](Cc1ccccc1)C(=O)O`, for which the inhibition is 6%.
On to `CCCCn1nnnc1NCc1cccs1`, for which the inhibition was 0%.
